PubChem BioAssay (Tox21)
“And” between values parts separate entries of the source, which are not always exact repeats. Equal values may be shown once. Records with an inconclusive call do not appear. Some compounds were tested as several samples or in several runs, with calls that do not always agree. The source made the active and inactive calls. Calls follow the shape of the dose curve; as a rule, active = well fitted inhibition curve with a large enough effect in the signal ratio in the repeat runs (not every such curve was filed as active); inconclusive = weak or mixed curves, or effect the other way; inactive = no such curve, though single readings can be large or run the other way; the % refers to the signal ratio.
% is scaled to controls: 0 for no effect and ±100 for the full control effect; potency is read from the fitted curve at half-maximal effect.

The molecules below were run against Glucocorticoid receptor (Homo sapiens) (UniProt P04150) (assay: qHTS assay to identify small molecule antagonists of the glucocorticoid receptor (GR) signaling pathway (AID 720692)). Conditions: GR-bla HeLa, beta-lactamase FRET ratio, dexamethasone-stimulated, 18 h; series mostly up to 58.5 µM; activity change, negative = inhibition: at the top concentration.
Glucocorticoid receptor (Homo sapiens), sequence (P04150 whole entry, looked up): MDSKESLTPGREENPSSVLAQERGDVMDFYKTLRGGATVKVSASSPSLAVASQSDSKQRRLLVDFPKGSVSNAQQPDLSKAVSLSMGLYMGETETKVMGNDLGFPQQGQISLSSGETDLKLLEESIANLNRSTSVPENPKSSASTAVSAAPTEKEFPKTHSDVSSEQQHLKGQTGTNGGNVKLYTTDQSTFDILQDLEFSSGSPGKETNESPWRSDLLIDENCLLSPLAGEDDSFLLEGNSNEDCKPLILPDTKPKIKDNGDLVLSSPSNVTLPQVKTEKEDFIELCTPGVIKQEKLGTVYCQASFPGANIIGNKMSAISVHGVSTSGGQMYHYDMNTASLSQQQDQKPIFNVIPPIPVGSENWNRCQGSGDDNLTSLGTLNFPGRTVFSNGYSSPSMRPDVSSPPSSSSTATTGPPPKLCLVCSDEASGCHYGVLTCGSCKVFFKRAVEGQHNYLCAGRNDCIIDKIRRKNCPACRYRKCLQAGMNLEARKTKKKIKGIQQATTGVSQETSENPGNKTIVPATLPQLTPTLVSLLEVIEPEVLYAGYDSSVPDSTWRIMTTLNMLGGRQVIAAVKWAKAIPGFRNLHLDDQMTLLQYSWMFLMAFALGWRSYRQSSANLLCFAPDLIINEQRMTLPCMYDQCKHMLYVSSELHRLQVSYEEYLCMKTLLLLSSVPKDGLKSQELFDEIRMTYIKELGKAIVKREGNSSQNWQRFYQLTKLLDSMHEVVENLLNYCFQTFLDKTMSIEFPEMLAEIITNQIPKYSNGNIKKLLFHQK
Description: U.S. Tox21 Program National Center for Advancing Translational Sciences [NCATS] NIH Chemical Genomics Center [NCGC] U.S. Environmental Protection Agency [EPA] National Institutes of Environmental Health Sciences [NIEHS] National Toxicology Program [NTP] U.S. Food and Drug Administration [FDA] Tox21 Assay Overview: The Glucocorticoid receptor (GR) is one of the members of the nuclear receptor family of ligand-dependent transcription factors. GR plays a critical role in carbohydrate, protein and lipid metabolisms and programmed cell death. CellSensor GR-bla HeLa cell line (Invitrogen) contains a beta-lactamase reporter gene under the control of the glucocorticoid response element stably integrated into HeLa cells, a cervical cancer cell line that expresses glucocorticoid receptor. The activation of the reporter gene under culture conditions can be detected by fluorescence intensity. This cell line has been used to screen the Tox21 10K compound library and to identify the compounds that inhibit the GR signaling.
Tox21 Assay Protocol Summary: The GR-bla HeLa cells were dispensed at 1500 cells/5 ul/well in 1536-well black wall/clear bottom plates using a Multidrop Combi (ThermoFisher Scientific, Waltham, MA) dispenser. After the assay plates were incubated at a 37 C/5% CO2 incubator for 4 hours, 23 nL of compounds dissolved in DMSO, positive controls or DMSO only was transferred to the assay plate by a pintool station (Kalypsys, San Diego, CA), followed by addition of 1 uL of dexamethasone (5 nM, final concentration in the well). The plates were incubated at 37 C for 18 hours. After 1 uL of LiveBLAzerTM B/G FRET substrate was added using a Flying Reagent Dispenser (Aurora Discovery, San Diego, CA), the plates were incubated at room temperature for 2 hours, and fluorescence intensity was measured by an Envision plate reader (PerkinElmer, Shelton, CT).
In the case of `O=C1c2ccccc2C(=O)C1c1nc2ccccc2c(Br)c1O`, the “activity change, negative = inhibition” value is reported as -12.8% (inactive).
In the case of `CCCCCCCCCCCCCCN(CCO)CCO`, the Potency is reported as 19.5 µM (active).
For `c1csc(SSc2cccs2)c1`, the “activity change, negative = inhibition” value was -3.03% (inactive).
`N#CCCN(CCO)CCO` was tested, and the “activity change, negative = inhibition” value was 5.76% (inactive).
For `C=Cc1ccc(S(=O)(=O)O)cc1`, the Potency was “inactive and 19.5 µM (active)”.
`CCCC(=O)C(=O)O` was tested, and the “activity change, negative = inhibition” value was -14.6% (inactive).
For `Oc1ccc(Cl)c2cccnc12`, the “activity change, negative = inhibition” value was 0.523% (inactive).
`Cc1ccc2c(Br)cc(Br)c(O)c2n1` was tested, and the Potency was 23.9 µM (active).
For `CC1CC(OC(=O)C(O)c2ccccc2)CC(C)(C)N1C` (stereo not given), the Potency was “inactive”.
In the case of `C=CC(=O)[O-].C=CC(=O)[O-].[Zn+2]`, the “activity change, negative = inhibition” value is reported as 3.23% (inactive).
`Cc1c(C)c2c(c(C)c1OC(=O)CCC(=O)OCCO)CC[C@@](C)(CCC[C@H](C)CCC[C@H](C)CCCC(C)C)O2` was tested, and the Potency was 19 µM (active).
With `C1COC1` the “activity change, negative = inhibition” value was -11.2% (inactive).
`Cc1ccc(CO)cc1` was tested, and the “activity change, negative = inhibition” value was -5.93% [at 78.9 µM] (inactive).
For `O=C1CCCCCCCCCCOCCCCO1`, the “activity change, negative = inhibition” value was 1.93% (inactive).
With `CCCCCCCCCI` the “activity change, negative = inhibition” value was -14.3% [at 78.9 µM] (inactive).
`O=Cc1c2ccccc2c(Cl)c2ccccc12` was tested, and the “activity change, negative = inhibition” value was 12.7% (inactive).
`CCOc1ccccc1O[C@H](c1ccccc1)[C@H]1CNCCO1` was tested, and the “activity change, negative = inhibition” value was 10% (inactive).
For `CC(CN(C)C)C(C)(O)Cc1ccc(Cl)cc1` (stereo not given), the “activity change, negative = inhibition” value was -5.43% (inactive).
`O=C(OC(=O)c1ccccc1)c1ccccc1` was tested, and the “activity change, negative = inhibition” value was -1.44% [at 78.9 µM] (inactive).
With `NC1[C@H]2CN(c3nc4c(cc3F)c(=O)c(C(=O)O)cn4-c3ccc(F)cc3F)C[C@@H]12` (stereo not given in full) the “activity change, negative = inhibition” value was 14.9% (inactive).
`O=C(CCCN1CC=C(n2c(=O)[nH]c3ccccc32)CC1)c1ccc(F)cc1` was tested, and the “activity change, negative = inhibition” value was 8.28% (inactive).
For `NNC(=O)CP(=O)(c1ccccc1)c1ccccc1`, the “activity change, negative = inhibition” value was -14.4% (inactive).
`CCOC(C)=O` was tested, and the Potency was “inactive”.
In the case of `COC(=O)CCS`, the “activity change, negative = inhibition” value is reported as -2.22% (inactive).
In the case of `FC(F)(F)c1ccccc1Cl`, the “activity change, negative = inhibition” value is reported as -0.974% [at 78.9 µM] (inactive).
With `C=C/C(C)=C/C/C=C(\C)CCC=C(C)C` the Potency was 38.9 µM (active).
With `CO/N=C(/C(=O)N[C@@H]1C(=O)N2C(C(=O)O)=C(COC(N)=O)CS[C@H]12)c1ccco1` the Potency was “inactive”.
In the case of `OC(CCN1CCCC1)(c1ccccc1)C1CCCCC1` (stereo not given), the “activity change, negative = inhibition” value is reported as 28.1% [at 27 µM] (inactive).
With `CC(C)C=O` the “activity change, negative = inhibition” value was -11.6% [at 78.9 µM] (inactive).
`CCOC(=O)c1ccccc1C(=C1C=C(Br)C(=O)C(Br)=C1)c1cc(Br)c(O)c(Br)c1` was tested, and the Potency was 4.61 µM (active).
`CC1(C)S[C@@H]2[C@H](NC(=O)C(c3ccccc3)S(=O)(=O)O)C(=O)N2[C@H]1C(=O)O` (stereo not given in full) was tested, and the “activity change, negative = inhibition” value was 1.42% (inactive).
`CCCCCC[C@@H](O)C/C=C\CCCCCCCC(=O)O` was tested, and the Potency was “inactive”.
`CC1(C)[C@@H](OC(=O)CCC(=O)O)CC[C@]2(C)[C@H]3C(=O)C=C4[C@@H]5C[C@@](C)(C(=O)O)CC[C@]5(C)CC[C@@]4(C)[C@]3(C)CC[C@@H]12` was tested, and the “activity change, negative = inhibition” value was -8.63% [at 27 µM] (inactive).
In the case of `CCC1NC(=O)c2cc(S(N)(=O)=O)c(Cl)cc2N1` (stereo not given), the “activity change, negative = inhibition” value is reported as -1.42% [at 27 µM] (inactive).
In the case of `CCCCCCCCC(CCCCCC)C(=O)O` (stereo not given), the Potency is reported as 38.9 µM (active).
For `CCC1CO1` (stereo not given), the “activity change, negative = inhibition” value was -2.4% (inactive).
`COc1ccccc1NC(=O)c1cc2ccccc2cc1O` was tested, and the Potency was 38.9 µM (active).
For `Cc1ccco1`, the “activity change, negative = inhibition” value was 1.13% (inactive).
`CN1C(C(=O)Nc2ccccn2)=C(O)c2sccc2S1(=O)=O` was tested, and the “activity change, negative = inhibition” value was 6.91% [at 27 µM] (inactive).
`O=C(/C=C/c1ccc(O)c(O)c1)O[C@@H]1C[C@@](OC(=O)/C=C/c2ccc(O)c(O)c2)(C(=O)O)C[C@@H](O)[C@@H]1O` was tested, and the “activity change, negative = inhibition” value was -14.4% (inactive).
